What was measured:
Type in all cases: functional
[1] = target: Solute carrier family 2, facilitated glucose transporter member 1 (Homo sapiens) (UniProt P11166); test: ST_JUDE_LEISH: Cytotoxicity at 2uM final concentration against transgenic Leishmania Mexicana promastigotes LmGLUT1 that are glucose transport deficient and complemented with the human glucose transporter GLUT1. Activity is measured by DNA content using SYBR green in vitro
[2] = target: Hexose transporter 1 (Plasmodium falciparum) (UniProt O97467); test: ST_JUDE_LEISH: Cytotoxicity at 2uM final concentration against transgenic Leishmania Mexicana promastigotes LmPfHT that are glucose transport deficient and complemented with the Plasmodium falciparum hexose transporter. Activity is measured by DNA content using SYBR green in vitro
[3] = target: Glucose transporter (Leishmania mexicana) (UniProt O61059); test: ST_JUDE_LEISH: Cytotoxicity at 2uM final concentration against transgenic Leishmania Mexicana promastigotes LmGT2 that are glucose transport deficient and complemented with the L. Mexicana glucose transporter 2. Activity is measured by DNA content using SYBR green in vitro

Solute carrier family 2, facilitated glucose transporter member 1 (Homo sapiens), sequence (P11166 whole entry): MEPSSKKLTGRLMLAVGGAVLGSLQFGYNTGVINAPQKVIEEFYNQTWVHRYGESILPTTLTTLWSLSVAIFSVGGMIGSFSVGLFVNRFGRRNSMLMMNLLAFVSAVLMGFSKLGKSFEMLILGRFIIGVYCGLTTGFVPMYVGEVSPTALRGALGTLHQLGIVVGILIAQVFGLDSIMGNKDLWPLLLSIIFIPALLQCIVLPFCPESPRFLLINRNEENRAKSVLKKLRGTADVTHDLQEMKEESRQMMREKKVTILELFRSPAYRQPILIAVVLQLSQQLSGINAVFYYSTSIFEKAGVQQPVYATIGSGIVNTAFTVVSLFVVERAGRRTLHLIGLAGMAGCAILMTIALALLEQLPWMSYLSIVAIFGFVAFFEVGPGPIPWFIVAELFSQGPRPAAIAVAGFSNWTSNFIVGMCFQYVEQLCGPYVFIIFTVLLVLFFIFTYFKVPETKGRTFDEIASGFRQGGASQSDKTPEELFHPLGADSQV

SMILES | inhibition [1] | inhibition [2] | inhibition [3]
N#Cc1ccc(-c2ccc3nc(N4CCCN(C5CCC5)CC4)ccc3c2)cc1 | 6.14% | 7% | 6.34%
O=C(Nc1ccccc1C(F)(F)F)Nc1nn(Cc2c(F)cccc2Cl)cc1Br | 5.53% | 4.7% | 3.18%
CC[C@H](NC(=O)c1c(CCCN2CCN(c3ccccc3)CC2)c(-c2ccccc2)nc2cc(O)ccc12)c1ccccc1 | 7.88% | 6.19% | 10.9%
O=C(NCCN1CCCC1)c1cccc(-c2ccc(-c3nc4ccccc4[nH]3)s2)c1 | 3.42% | 1.36% | 4.63%
COc1ccc2nccc([C@@H](O)CN3CCC(NCc4cc5cccnc5[nH]4)CC3)c2n1 | 15.5% | 14.9% | 3.26%
Cc1cc(N[C@@H](CC(C)C)C(=O)NC2CCCC2)nc(NCC2CCCCC2)n1 | 3.95% | 3.89% | 0.25%
O=c1cc(NCCCNC2CCOc3c(Cl)cc(Cl)cc32)[nH]c2ccccc12 (stereo unspecified) | 1.09% | 2.42% | 1.28%
CCCCNC(=O)[C@H](CC1CCCCC1)NC(=O)c1ccc(O)c(-c2ccc(Cl)c(Cl)c2)c1 | -0.2% | -1.98% | 0.36%
Cc1ccc(Nc2ccnc(Nc3ccc(C)c(F)c3)n2)cc1O | 9.14% | 12.6% | 3.98%
Cc1cccn2c(=O)c3cc(C(=O)NC(C)c4ccccc4)c(=N)n(CCN4CCOCC4)c3nc12 (stereo unspecified) | 3.65% | 1.65% | -1.52%
COc1ccc(CCN(C)CCOc2ccc(NC(=O)c3cc(SC)cc4c(=O)c5ccccc5[nH]c34)cc2)cc1OC | 4.06% | 3.15% | 2.82%
CC(C)Sc1nc(-c2ccccc2)nc2c1COC(C)(C)C2 | -2.07% | -2.02% | -4.12%

Reference: ChEMBL document CHEMBL3433997, “St. Jude Leishmania screening dataset” (2016)
